# Most compounds without a hit are left out; they make up all but 18% or so of the library.
# Gal4-VP16 FLuc: inhibits Gal4-VP16 luciferase reporter, ROR gamma counter-screen; Drosophila S2 Gal4-VP16 UAS-luciferase, luminescence, 20 h; Potency, µM (highest dose often 53.6 µM), inactives show top-dose activity, negative = inhibition, actives largely listed as inhibitors; actives 3.5% (n = 310,000);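 further: Gal4-VP16 expression switched on by copper sulfate through the metallothionein promoter; potency means the concentration at half of the fitted maximal effect; nearly all actives have a fitted effect of over 50% in size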
# TDP1 cell noCPT: qHTS for Inhibitors of human tyrosyl-DNA phosphodiesterase 1 (TDP1): qHTS in cells in absence of CPT. DT40 Tdp1-/- hTDP1 cells, no CPT, ATP luminescence, 48 h. Potency, µM (series often up to 46.2 µM), for inactives: top-dose activity change, negative = growth inhibition, most hits filed as inhibitors. actives 15% (n = 420,000). AID 686978, 2013; further: potency means the concentration at half of the fitted maximal effect; nearly all actives have a fitted effect of over 55% in size
#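 Growth kinetics read by CellTiter-Glo luminescence after ≥48 hr at 37 °C. Cells: DT40 Tdp1-/- stably carrying human TDP1, 400 per well, compound exposure in the absence of CPT (DMSO vehicle).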
# LDHA block: inhibitors of human lactate dehydrogenase A. activity change, % (values are at about 110 or 230 µM). P00338. purified LDHA, NADH/diaphorase-resazurin fluorescence; stronger effect = lower value. actives 0.15% (n = 480,000); in the data active means activity change below about -30%; inconclusive means mostly about -25% to -30%;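 further: plate controls were DMSO wells for no effect and wells without enzyme for full effect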
#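 Resorufin fluorescence (ex540/em590), read at 0 and 20 min after diaphorase/resazurin addition, reports the NADH left after a 5 min room-temperature reaction of 2 nM human LDH5 with 0.06 mM NADH and 0.2 mM pyruvate.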
# TDP1 cell CPT: DT40-hTDP1 cell growth loss with CPT; chicken DT40 Tdp1-/-;hTDP1 cells + 20 nM CPT, ATP luminescence, 48 h; Potency, µM (series often up to 46.2 µM), for inactives: top-dose activity change, negative = growth inhibition, hits mostly inhibitors; actives 12% (n = 420,000); further: potency means the concentration at half of the fitted maximal effect; nearly all actives have a fitted effect of over 55% in size
#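 Cell growth measured by CellTiter-Glo luminescence after a minimum 48 h, 37 C compound exposure with 20 nM CPT in Tdp1-knockout DT40 cells stably expressing hTDP1, seeded 400/well; qHTS titration format.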
# IL-1B inflam inh: inflammasome signaling inhibition, IL-1 beta readout | activity change, % at 57.5 µM | actives 4.7% (n = 360,000) | THP-1 LPS/ATP IL-1B secretion, AlphaLISA, 16 h; stronger effect = lower value; in the data active means activity change below about -50%; inconclusive means mostly about -30% to -49%
#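 Secreted IL-1B measured by AlphaLISA bead assay after 16 h compound exposure of THP-1 cells; compounds (final up to 57.5 uM) added 1 h before LPS (250 ng/mL) and ATP (1.25 mM) stimulation; lower signal means less secretion.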
# RORg inh: blocks mouse ROR gamma transcriptional activity | P51450 | Drosophila S2 Gal4-RORgamma UAS-luciferase reporter, 20 h | Potency, µM (highest dose often 53.6 µM), without a hit: top-dose activity change, negative = inhibition, hits mostly inhibitors | actives 5.4% (n = 310,000); further: potency means the concentration at half of the fitted maximal effect; nearly all actives have a fitted effect of over 60% in size
# Target sequence (P51450 whole entry, looked up, the tested form may be a part): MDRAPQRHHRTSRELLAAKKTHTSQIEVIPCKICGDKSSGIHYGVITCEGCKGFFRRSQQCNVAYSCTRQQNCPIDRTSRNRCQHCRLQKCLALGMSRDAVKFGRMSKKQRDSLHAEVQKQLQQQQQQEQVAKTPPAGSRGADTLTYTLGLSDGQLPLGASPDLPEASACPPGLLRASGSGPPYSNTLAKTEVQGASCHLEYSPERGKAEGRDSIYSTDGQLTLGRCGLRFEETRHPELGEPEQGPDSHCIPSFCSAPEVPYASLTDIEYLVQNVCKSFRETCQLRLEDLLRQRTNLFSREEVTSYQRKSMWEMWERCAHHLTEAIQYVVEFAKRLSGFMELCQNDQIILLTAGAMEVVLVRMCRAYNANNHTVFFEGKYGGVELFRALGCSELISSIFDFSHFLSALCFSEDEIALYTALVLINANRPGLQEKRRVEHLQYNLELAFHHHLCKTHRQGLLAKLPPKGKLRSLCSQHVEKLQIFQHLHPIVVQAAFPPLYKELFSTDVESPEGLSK
#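 Using a luciferase readout, inhibitors were identified by reduced reporter activity in Drosophila cells coexpressing a copper-inducible Gal4–ROR gamma fusion and UAS-driven Photinus luciferase, incubated 20 hr after 700 uM copper sulfate.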
# An asterisk follows results filed as active; ? = inconclusive; nt = no result shown; ! = not confirmed by another sample; [ ] = remark or other dose. Unless noted, the call rests on the fitted dose curve; in most records, active means well fitted curve in the direction sought with a large enough effect; inconclusive means small, poorly fitted or top-dose-only effect, or another doubt; inactive means no such curve, though single readings can be large; an effect the other way counts as inactive or inconclusive. Unless noted, on the % scale 0 is the no-effect control and ±100 the full control effect.
SMILES,Gal4-VP16 FLuc,TDP1 cell noCPT,LDHA block,TDP1 cell CPT,IL-1B inflam inh,RORg inh
CCOP(=S)(OCC)Oc1ccc(Cl)cc1Cl,-8.0%,nt,nt,nt,nt,16.6%
CN1[C@@H]2CC[C@H]1CC(OC(c1ccc(F)cc1)c1ccc(F)cc1)C2 (stereo partly specified),-3.3%,9.44µM*,nt,6.68µM*,nt,?
COP(=O)(OC)c1nc(-c2ccccc2)oc1NCc1ccccc1,-0.2%,?,0.1,-12.2%,-5.6,-0.4%
CC/C=C(/C)C(=O)NC(C)Cc1ccc(Br)cc1 (stereo unspecified),nt,nt,3.9,nt,nt,nt
Cc1cccc2[nH]cc(C3=CCN(C(C)C(=O)NC4CC4)CC3)c12 (stereo unspecified),nt,nt,0.2,nt,nt,nt
Cc1ccc(-c2n[nH]c(=S)n2-c2ccccc2)cc1,?,?,-9.5,14.1µM*!,16.4,?
CCN(CC)c1ccc(N=Cc2c(O)n(-c3ccccc3)c(=O)[nH]c2=O)cc1,-14.0%,?,4.8,?,34.8,-6.1%
CNC(=S)S,-5.8%,nt,nt,nt,nt,-5.0%
CCOC(=O)c1ccc(N2CCN(c3ccccc3F)CC2)c(NC(=O)Nc2ccc(Cl)c(Cl)c2)c1,nt,1.3µM*,-2.0,1.3µM*,nt,nt
CC[C@@]1(O)C(=O)OCc2c1cc1n(c2=O)Cc2cc3c(NC(=O)CN)cccc3nc2-1,-19.7%,0.411µM*,10.4,0.231µM*,?,-41.3%
CNS(=O)(=O)c1cc(NC(=O)c2cccc3cccnc23)ccc1C,15.4%,20.6µM*,-7.1,23.1µM*,?,-6.3%
COc1cc(C2c3cc4c(cc3C(O)C3COC(=O)C23)OCO4)cc(OC)c1O (stereo unspecified),-12.2%,0.206µM*,nt,0.259µM*,nt,-12.7%
Cc1cc(C)c2c(ccc3cccc[n+]32)c1,nt,20.6µM*,0.1,?,-60.7*,nt
O=Cc1cccc2ccccc12,nt,nt,68.8,nt,nt,nt
CCc1ccc(-n2c(SC(CC)C(=O)N(CC)CC)nc3n[nH]c(C)c3c2=N)cc1 (stereo unspecified),nt,2.59µM*,-4.8,2.59µM*,nt,nt
Cc1cc(NC(=O)CCl)on1,?,9.2µM*,1.9,?,-105.9*,?
CCOC(=O)[C@]12Cc3cc(C)ccc3[C@H]1N(C1CCCCC1)C(=O)c1cc(OC)ccc12,nt,1.03µM*,3.3,1.16µM*,-110.7*,nt
CCOc1cc2[nH]c(=O)n(CCCC(=O)N3CCN(c4cccc(Cl)c4)CC3)c(=O)c2cc1OCC,nt,3.26µM*,-1.0,5.8µM*,nt,nt
CCOc1ccc(-c2nc(CSCC(=O)NCCc3ccc(OCC)c(OCC)c3)c(C)o2)cc1,nt,16.4µM*,3.3,14.6µM*,nt,nt
CC(=O)OC1C(O)C(C)OC(OC2C(OC(=O)C3CCC4C(C3)OC3(CC(OC(=O)/C=C/c5ccccc5)C(C)CO3)C43CO3)OC(C)C(O)C2OC(C)=O)C1O (stereo unspecified),nt,0.0731µM*,-0.2,0.146µM*,-98.2*,nt
CCOC(=O)CCN(SN(C)C(=O)Oc1cccc2c1OC(C)(C)C2)C(C)C,29.4%,nt,nt,nt,nt,30.8%
Cc1cc(-c2ccccc2)cc(-c2ccccc2)[n+]1CCc1ccccc1,nt,0.206µM*,-2.9,0.184µM*,?,nt
O=C1CC(c2ccccc2)[Se]C(c2ccccc2)C1 (stereo unspecified),nt,nt,3.3,nt,nt,nt
O=C(O)c1ccccc1-c1c2cc(Br)c(=O)cc-2oc2[c]([Hg])c(O)c(Br)cc12,17.8µM*!,0.581µM*,nt,1.46µM*,nt,?
COc1ccc(C(=O)OC2C[C@H]3CC[C@@H](C2)N3C)cc1OC (stereo partly specified),8.7%[17 µM],nt,nt,nt,nt,-16.4%[16.9 µM]
SMILES,Gal4-VP16 FLuc,TDP1 cell noCPT,LDHA block,TDP1 cell CPT,IL-1B inflam inh,RORg inh
CCNC(=O)C1CCCN(Cc2ccc3ccccc3c2Br)CC1 (stereo unspecified),nt,?,-0.4,?,-2.2,nt
CCOP(=O)(OCC)OCC,1.2%,-16.0%,-6.2,2.5%,-17.4,11.0%
CC(C)(C)C(=O)N1Cc2cc(N3CCOCC3)ccc2-n2nncc2C1,nt,-16.3%,-10.0,?,-13.5,nt
Nc1ccc([N+](=O)[O-])cc1[N+](=O)[O-],5.5%,nt,nt,nt,nt,2.1%
CCOC(=O)[C@]12Cc3cc(OC)ccc3[C@H]1N(C1CCCCC1)C(=O)c1cc(OC)ccc12,nt,4.61µM*,0.2,2.59µM*,-114.0*,nt
O=[N+]([O-])c1ccc(C(=Nc2ccccc2)N2CC2)cc1,nt,14.6µM*,1.4,8.2µM*,-0.2,nt
Cc1ccc(S(=O)(=O)NC(=O)NC2CCCC2)cc1,4.8%,-0.6%,nt,4.8%,nt,18.2%
CC(C)CCn1c(=O)c(C(=O)NCc2ccc3c(c2)OCO3)c(O)c2ccccc21,?,?,-1.7,?,78.8,?
CCCCn1c(N)c(C(=O)OCCOC)c2nc3ccccc3nc21,5.2%,-25.7%,12.9,3.2%,nt,-6.3%

# High-throughput results from PubChem.
